# Measurements published in the supplement of paper PMC3545927.
# This is one part of the list. The true hit rate is not given.
# B1: HC2246 (peptide)
# chain: CAEVVTSTWMAGNASASA
# B2: FS-851 (peptide)
# chain: CAQSSRHRRAAGNASASA
# B3: FS-141 (peptide)
# chain: CAQSSRQPRPAGNASASA
# B4: FS-1106 (peptide)
# chain: CAVSSRHRRAAGNASASA
# B5: FS-1145 (peptide)
# chain: CANSKRKSRPAGNASASA
# B6: FS-1501 (peptide)
# chain: CAVSSRKSRWAGNASASA
# B7: HC496 (peptide)
# chain: CAQWQVLPCSAGNASASA
# B8: HC800 (peptide)
# chain: CARTGVRTITAGNASASA
# B9: HC180 (peptide)
# chain: CARRGPRLGVAGNASASA
# B10: FS-166 (peptide)
# chain: CAGRSRELRQAGNASASA
# B11: FS-2657 (peptide)
# chain: CAREKRELRQAGNASASA
# B12: FS-165 (peptide)
# chain: CAGRSRDLRGAGNASASA
# B13: FS-2208 (peptide)
# chain: CAREKREKIKAGNASASA
# B14: FS-735 (peptide)
# chain: CAVNQRVRRAAGNASASA
# B15: FS-823 (peptide)
# chain: CALLQRKKKLAGNASASA
# B16: FS-1360 (peptide)
# chain: CALLQRVRRAAGNASASA
# B17: FS-608 (peptide)
# chain: CALIPRVRRAAGNASASA
# B18: FS-1298 (peptide)
# chain: CAADPRVRRAAGNASASA
# B19: HC524 (peptide)
# chain: CAADARVCSCAGNASASA
# B20: WN2 (peptide)
# chain: CAQKKRGGTAAGNASASA
# B21: HC535 (peptide)
# chain: CAENLVILNAAGNASASA
# B22: FS-741 (peptide)
# chain: CAADPRTWRSAGNASASA
# B23: HC1534 (peptide)
# chain: CAAGVQEDAAAGNASASA
# B24: HC2334 (peptide)
# chain: CAEKPCHRPSAGNASASA
# B25: HC1813 (peptide)
# chain: CADRMEECSQAGNASASA
# B26: FS-2200 (peptide)
# chain: CARWNRFAMIAGNASASA
# B27: FS-1807 (peptide)
# chain: CARWPRSDPEAGNASASA
# B28: FS-3075 (peptide)
# chain: CARSARSVARAGNASASA
# B29: FS-2528 (peptide)
# chain: CARTWRSVPEAGNASASA
# B30: FS-1927 (peptide)
# chain: CARSIKSVPEAGNASASA
# B31: FS-2377 (peptide)
# chain: CARSARSAPEAGNASASA
# B32: HC2508 (peptide)
# chain: CASTWCSAHLAGNASASA
# B33: HC1582 (peptide)
# chain: CAMILMTHFFAGNASASA
# B34: HC1955 (peptide)
# chain: CAHCTTPCSGAGNASASA
# B35: HC2142 (peptide)
# chain: CAEQVVCCSMAGNASASA
# B36: FS-1674 (peptide)
# chain: CAKVKREAEKAGNASASA
# B37: FS-2585 (peptide)
# chain: CARQKKLAEKAGNASASA
# B38: FS-1117 (peptide)
# chain: CAEPPEAKRGAGNASASA
# B39: FS-454 (peptide)
# chain: CAKVKREKRGAGNASASA
# B40: FS-1491 (peptide)
# chain: CASVSREDRGAGNASASA
# B41: FS-2874 (peptide)
# chain: CAPEKRSVFAAGNASASA
# B42: HC860 (peptide)
# chain: CAKCDELAAKAGNASASA
# B43: FS-1044 (peptide)
# chain: CAPEKRAKRGAGNASASA
# B44: FS-428 (peptide)
# chain: CAGHQREKRGAGNASASA
# Target: furin, P09958
# Experiment: furin cleavage Z-score vs untreated control; higher = more cleavage, active = 3.5 or more, inactive = 1 or less, 8 variable residues between constant flanks
# In short: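 Furin-free reactions served as the baseline for the cleavage Z-score, which is the log read count lowess-adjusted and scaled by median absolute deviation. Counts came from released DNA, adapter-tagged by PCR and sequenced. Purified furin had cut 8-mer peptides fused to a cDNA oligonucleotide on magnetic beads during 7.5, 15 or 30 min at 1:10 enzyme:substrate.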
# 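Further: purified furin at 1:10 enzyme:substrate in 50 mM HEPES pH 7.5.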
# Sequence of furin, P09958 (P09958 whole entry): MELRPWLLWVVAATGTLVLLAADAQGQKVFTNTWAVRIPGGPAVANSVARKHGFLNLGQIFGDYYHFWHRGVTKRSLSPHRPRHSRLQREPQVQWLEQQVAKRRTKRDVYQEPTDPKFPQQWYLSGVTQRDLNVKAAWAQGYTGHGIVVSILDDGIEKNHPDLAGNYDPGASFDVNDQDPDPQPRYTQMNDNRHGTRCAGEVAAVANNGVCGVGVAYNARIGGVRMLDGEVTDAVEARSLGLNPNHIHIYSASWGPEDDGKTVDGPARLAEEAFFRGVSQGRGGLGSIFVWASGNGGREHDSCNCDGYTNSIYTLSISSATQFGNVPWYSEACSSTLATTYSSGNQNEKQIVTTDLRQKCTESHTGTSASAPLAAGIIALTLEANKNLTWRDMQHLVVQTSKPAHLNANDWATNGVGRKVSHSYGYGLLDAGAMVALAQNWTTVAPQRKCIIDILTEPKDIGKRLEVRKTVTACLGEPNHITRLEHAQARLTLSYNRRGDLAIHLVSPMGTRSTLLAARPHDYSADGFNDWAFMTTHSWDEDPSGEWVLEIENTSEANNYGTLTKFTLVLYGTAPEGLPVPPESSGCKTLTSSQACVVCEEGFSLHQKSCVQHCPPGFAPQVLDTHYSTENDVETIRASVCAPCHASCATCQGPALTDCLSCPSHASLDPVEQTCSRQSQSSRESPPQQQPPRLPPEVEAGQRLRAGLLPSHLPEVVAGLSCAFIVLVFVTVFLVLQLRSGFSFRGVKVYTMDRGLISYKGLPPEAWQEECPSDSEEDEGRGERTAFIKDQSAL
Sequence,furin cleavage Z-score (7.5 min),furin cleavage Z-score (15 min),furin cleavage Z-score (30 min)
B1,1.57,0.473 (inactive),0.947 (inactive)
B2,13.1 (active),12.7 (active),10.3 (active)
B3,-0.311 (inactive),-0.656 (inactive),-0.417 (inactive)
B4,12.3 (active),12.4 (active),10.3 (active)
B5,-2.35 (inactive),0.946 (inactive),-1.84 (inactive)
B6,3.21,3.75 (active),5.97 (active)
B7,-0.675 (inactive),0.494 (inactive),0.276 (inactive)
B8,-0.25 (inactive),-0.718 (inactive),-0.285 (inactive)
B9,-0.669 (inactive),-0.347 (inactive),-0.923 (inactive)
B10,2.87,2.42,4.09 (active)
B11,9.73 (active),13.3 (active),9.26 (active)
B12,-0.794 (inactive),-0.817 (inactive),-1.52 (inactive)
B13,-0.771 (inactive),-0.626 (inactive),0.291 (inactive)
B14,10 (active),8.42 (active),8.51 (active)
B15,0.0701 (inactive),0.355 (inactive),-0.31 (inactive)
B16,3.77 (active),3.58 (active),3.76 (active)
B17,9.17 (active),10.3 (active),8.48 (active)
B18,10.1 (active),8.47 (active),8.31 (active)
B19,0.17 (inactive),-2.96 (inactive),-3.71 (inactive)
B20,-0.625 (inactive),-0.389 (inactive),0.122 (inactive)
B21,-0.56 (inactive),-1.45 (inactive),0.00797 (inactive)
B22,-0.983 (inactive),1.45,-0.478 (inactive)

Sequence,furin cleavage Z-score (7.5 min),furin cleavage Z-score (15 min),furin cleavage Z-score (30 min)
B23,0.273 (inactive),-0.401 (inactive),-1.13 (inactive)
B24,-0.309 (inactive),0.292 (inactive),0.19 (inactive)
B25,0.635 (inactive),-0.476 (inactive),-0.0128 (inactive)
B26,0.704 (inactive),-0.675 (inactive),-0.478 (inactive)
B27,2.83,2.73,4.21 (active)
B28,5.33 (active),7.5 (active),6.53 (active)
B29,0.349 (inactive),0.625 (inactive),1.35
B30,0.273 (inactive),-0.944 (inactive),0.475 (inactive)
B31,7.91 (active),9.89 (active),6.92 (active)
B32,0.983 (inactive),0.815 (inactive),0.802 (inactive)
B33,-0.371 (inactive),-0.697 (inactive),-2.29 (inactive)
B34,-1.08 (inactive),-1.68 (inactive),0.655 (inactive)
B35,-0.416 (inactive),-0.852 (inactive),2.1
B36,5.11 (active),4.39 (active),5.05 (active)
B37,0.116 (inactive),-2.1 (inactive),0.509 (inactive)
B38,0.349 (inactive),-1.82 (inactive),-0.871 (inactive)
B39,11.2 (active),10.5 (active),9.94 (active)
B40,-0.464 (inactive),-0.739 (inactive),-0.69 (inactive)
B41,-0.508 (inactive),-0.764 (inactive),-1.36 (inactive)
B42,1.37,1.03,-0.237 (inactive)
B43,10.2 (active),9.94 (active),7.39 (active)
B44,11.3 (active),13.2 (active),10.6 (active)
